Measurements reported in PubChem BioAssay (NCI).
About 83,000 compounds went through this panel and 20% of them were active in at least one assay; those are over-represented in the sample as a whole.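 Step 1: grow cells in 96-well plates. Step 2: add test compound at a single concentration. Step 3: incubate 48 h. Step 4: record percent growth.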 Calls of active or inactive are those of the source.

These compounds were tested on SK-MEL-2 melanoma (assay: NCI-60 one-dose screen, 48 h (100 = growth as untreated, 0 = no growth, -100 = all killed)). Details: 1 µM.
Experimental: Growth inhibition of the SK-MEL-2 human tumor cell line is measured as a screen for anti-cancer activity. Cells are grown in 96 well plates and exposed to the test compound for 48 hours. Compounds are tested at a single concentration, which is 10^-5 M for most compounds. The reported endpoint is percent growth (GI% or GIPRCNT), where numbers from 0 - 100% represent growth inhibition, and numbers from -100% - 0 represent cell death. For example, a value of 40 represents 60% growth inhibition. A value of 0 means no net growth occurred over the course of the experiment. A value of -40 indicates 40% of cells at the beginning of the experiment died by the end of the experiment. A value of -100 means all cells are dead at the end of the experiment.
NCI-60 Human Tumor Cell Lines Screen was performed using the standard one-dose NCI protocol, which is described in more detail at https://dtp.cancer.gov/discovery_development/nci-60/default.htm.
Compounds with GIPRCNT values below 10 were considered active. Activity score was based on GIPRCNT using the following formula: […]
Score is 0 for GIPRCNT values of 100 or above, 50 for GIPRCNT values of 0, and 100 for GIPRCNT values of -100.

SMILES | growth
CC/C(=C(/c1ccc(O)cc1)c1ccc(OCCN(C)C(=O)COCCOCCNC(=O)Cc2ccc3c(c2)CN([C@@H]2CCC(=O)NC2=O)C3=O)cc1)c1ccccc1 | 95.4% (inactive)

Same assay, conditions: 10 µM

SMILES | growth
CC/C(=C(/c1ccc(O)cc1)c1ccc(OCCN(C)C(=O)COCCOCCNC(=O)Cc2ccc3c(c2)CN([C@@H]2CCC(=O)NC2=O)C3=O)cc1)c1ccccc1 | 64.1% (inactive)

Same assay, conditions: 10 µM unless noted

SMILES | growth
COc1ccc([C@H]2C(C(=O)c3ccc(Cl)cc3)C3(N[C@@H]2c2ccccc2)C(=O)Nc2ccccc23)cc1 (stereo not given in full) | -29.6% (active)
CCCN(CCC)S(=O)(=O)c1ccc(C(=O)O)cc1.CCCN(CCC)S(=O)(=O)c1ccc(C(=O)O)cc1.[Cl][Pt+2][Cl].[NH2-].[NH2-] | -31.6% (active)
COc1ccc2[nH]c(=O)c(CSc3ccccc3Nc3nccc(-c4ccc5c(c4)OCO5)n3)cc2c1 | 95.6% (inactive)
COc1ccc(NC(=O)CSc2nnc(-c3ccc(-c4nc5ccc(Cl)cc5[nH]4)cc3)o2)cc1 | 39.4% (inactive)
CC1=C(C(=O)Nc2ccccc2)C(c2ccc3ccccc3c2)n2c(nc3ccccc32)N1 (stereo not given) | 106% (inactive)
Nc1nnc(-c2cncc(Br)c2)c(-c2c[nH]c3ccc(Cl)cc23)n1 | 111% (inactive)
O=C(Cc1c(-c2ccccc2[N+](=O)[O-])n(-c2ncnc3c2c(-c2ccccc2)c(-c2ccccc2)n3Cc2ccccc2)[nH]c1=O)c1ccc(Cl)c(Cl)c1 | -22.4% (active)
O=C(N/N=C/c1ccc(Cl)cc1)c1ccc(OCc2nc3ccc(Cl)cc3[nH]2)cc1 | 47.7% (inactive)
CC(=O)c1c2c(c3ccc4c5ccccc5ccc4n13)C(=O)c1ccccc1C2=O | 93.3% (inactive)
Cn1cc(-c2cc3nc(-c4cn(C)c5ncccc45)cc(N)n3n2)c2cc(F)ccc21 | 83.9% (inactive)
COc1cccc(NC(=O)c2ccc(NC(=O)CCl)s2)c1 | 79.6% (inactive)
Cc1nc(Nc2ccccn2)sc1C1=NNC(c2ccccc2F)C1 (stereo not given) | 62.1% (inactive)
O=C(Nc1ccc(F)cc1)Nc1nc2ccc([N+](=O)[O-])cc2s1 | -44.6% (active)
NS(=O)(=O)c1ccc(N2N=C(c3ccc(NC(=O)Nc4ccccc4)cc3)CC2c2ccc(Br)cc2)cc1 (stereo not given) | -75.8% (active)
Fc1cccc(CNc2nc(SCCN3CCOCC3)nc3c2cnn3CC(Cl)c2ccc(Br)cc2)c1 (stereo not given) | 13.5% (inactive)
COc1ccc(-c2cc(-c3cc(OC)c(OC)c(OC)c3)[nH]c(=O)c2C#N)cc1 | 97.8% (inactive)
C#CCCCNCCNc1ccnc2cc(Cl)ccc12 | 98.1% (inactive)
CC(C)CN1C(=O)/C(=C\C(=O)c2cc3ccccc3oc2=O)c2ccccc21 | 101% (inactive)
COc1ccc(NC(=O)Cn2c(/C=C/c3cccc(Br)c3)nc3ccccc3c2=O)cc1 | 80.3% (inactive)

SMILES | growth
CN1CCN(c2ccc3c4c(cccc24)C(=O)N(c2cccc(-c4nn(-c5ccccc5)cc4-c4nc5ccccc5s4)c2)C3=O)CC1 | 120% (inactive)
CCN1C(=O)N(CC)C2NNC(Sc3c(C(=O)O)c4ccccc4n(CC(C)C)c3=O)=NC21 (stereo not given) | 18.5% (inactive)
Cc1ccc(S(=O)(=O)Nc2ccc(-c3ccc4c(c3)NC(=O)/C4=C\c3ccc[nH]3)cc2)cc1 | 105% (inactive)
CCCCNC(=S)Nc1ccc(OCc2nc3ccc(Cl)cc3[nH]2)cc1 | 7.47% (active)
Cc1nn(-c2ccccc2)c2ncn(CC(=O)N/N=C/c3ccccc3O)c(=O)c12 | 55% (inactive)
CCCCCCCCCc1ccc(C(=O)Nc2cc(C)ccc2C(=O)OC)cc1 | 111% (inactive)
O=C(N/N=C/c1ccoc1)c1[nH]c2ccc(Br)cc2c1-c1ccccc1 | -84.5% (active)
O=C(CSc1nnc(-c2ccc(-c3nc4ccc(Cl)cc4[nH]3)cc2)o1)Nc1ccccc1 | 54.5% (inactive)
Oc1ccc(F)c(Nc2nc(SCCN3CCOCC3)nc3c2cnn3CC(Cl)c2ccc(Br)cc2)c1 (stereo not given) | 33.5% (inactive)
S=C(Nc1ccc(OCc2nc3ccc(Cl)cc3[nH]2)cc1)NC1CCCCC1 | -44.9% (active)
COc1ccc(-c2nc3ccc(-c4nnc(SCc5ccccc5)o4)cc3[nH]2)cc1 | 11% (inactive)
O=C(Nc1nc2ccc([N+](=O)[O-])cc2s1)Nc1ccccc1F | 6.45% (active)
COc1cc(C=O)ccc1OC(=O)c1cc(-c2ccc(C)cc2)n(-c2ccc(S(C)(=O)=O)cc2)n1 | 108% (inactive)
CC[C@@]12CC(C(=O)OC)=C3Nc4cc5c(cc4[C@@]34CCN(C[C@H]3O[C@H]31)[C@@H]24)[C@@H]1[C@H](O5)[C@@H](O)[C@@]2(CC)CC(C(=O)OC)=C3Nc4cc(O)ccc4[C@@]34CCN1[C@@H]24 | -70.4% (active)
C/C(=N/O)c1ccc(NC(=O)CSc2nnc(-c3ccc(-c4nc5ccc(Cl)cc5[nH]4)cc3)o2)cc1 | -26% (active)
CCc1ccccc1-c1nc(CN[C@@H]2C[C@@H]3C[C@H]([C@H]2C)C3(C)C)c(C)o1 | -83.6% (active)
CN(C)c1nc(NCCNS(=O)(=O)c2ccc(C(=O)/C=C/c3ccc(F)cc3)cc2)nc(N2CCOCC2)n1 | 62.2% (inactive)
Cc1nc(N)ncc1-c1ccc2ncnc(N3CCc4cc(F)c(Cl)cc43)c2c1 | 100% (inactive)
Cc1ccc(C(=O)Nc2cc(-n3ccnc3C)cc(C(F)(F)F)c2)cc1C#Cc1cnc2cccnn12 | -64.1% (active)
